Measured values as given in the supplement of paper PMC9262897, “Low-cost anti-mycobacterial drug discovery using engineered E. coli” (Nature Communications, 2022).
Where a name gives a salt, the structure may show the parent alone. ± gives the standard deviation of the averaged measurements.

System: E. coli TESEC Mtb Alr
Experiment: growth (OD600 after 10 h); higher = more growth (less inhibition)
Details: compound 0.1 mM
Procedure: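 TESEC Mtb Alr E. coli, or the Alr+ wild-type control, in 384-well plates with Prestwick library compounds at 0.1 mM and 1% DMSO, across arabinose induction levels of 1E3 to 1E7 nM. Growth is read as OD600 after 10 h at 37 °C in triplicate biological replicates.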

[1] = arabinose 1000 nM, raw OD600 reference: median of DMSO wells 0.294, cell-free background 0.041
[2] = arabinose 10000 nM, raw OD600 reference: median of DMSO wells 0.264, cell-free background 0.041
[3] = arabinose 100000 nM, raw OD600 reference: median of DMSO wells 0.201, cell-free background 0.041
[4] = arabinose 1000000 nM, raw OD600 reference: median of DMSO wells 0.193, cell-free background 0.041
[5] = arabinose 10000000 nM, raw OD600 reference: median of DMSO wells 0.146, cell-free background 0.041

SMILES | growth [1] | growth [2] | growth [3] | growth [4] | growth [5]
NC(N)=Nc1nc(CSCC/C(N)=N/S(N)(=O)=O)cs1 [Famotidine] | 0.298 ± 0.013 | 0.273 ± 0.014 | 0.203 ± 0.03 | 0.187 ± 0.0063 | 0.151 ± 0.011
CC[C@@H]1C(=O)OC[C@@H]1Cc1cncn1C [Pilocarpine nitrate] | 0.247 ± 0.037 | 0.244 ± 0.011 | 0.204 ± 0.032 | 0.18 ± 0.0025 | 0.145 ± 0.0063
O=C1c2ccccc2S(=O)(=O)N1CCCCN1CCN(c2ncccn2)CC1 [Ipsapirone] | 0.256 ± 0.015 | 0.249 ± 0.0074 | 0.171 ± 0.0059 | 0.154 ± 0.007 | 0.141 ± 0.0076
Clc1ccc2c(c1)CCc1cccnc1C2=C1CCNCC1 [Desloratadine] | 0.211 ± 0.0061 | 0.256 ± 0.0088 | 0.163 ± 0.0094 | 0.153 ± 0.0064 | 0.145 ± 0.0037
Nc1nc(O)c2ncn(CCC(CO)CO)c2n1 [Penciclovir] | 0.31 ± 0.013 | 0.262 ± 0.0029 | 0.24 ± 0.042 | 0.18 ± 0.011 | 0.1665 ± 0.0015
O=C1NCC2(CCN(CCc3ccccc3)CC2)O1 [Fenspiride hydrochloride] | 0.288 ± 0.013 | 0.27 ± 0.0043 | 0.199 ± 0.0053 | 0.185 ± 0.0044 | 0.148 ± 0.0017
O=C1NCCN1c1ncc([N+](=O)[O-])s1 [Niridazole] | 0.0513 ± 0.005 | 0.0413 ± 0.0019 | 0.0452 ± 0.0004 | 0.0407 ± 0.00045 | 0.0598 ± 0.023
CC1(C)S[C@@H]2[C@H](NC(=O)Cc3ccccc3)C(=O)N2[C@H]1C(=O)O [Benzylpenicillin sodium] | 0.2824 ± 0.00081 | 0.282 ± 0.0074 | 0.172 ± 0.011 | 0.227 ± 0.017 | 0.132 ± 0.0078
